Measurements reported in PubChem BioAssay AID1159606 (Sanford-Burnham Center for Chemical Genomics, 2016).
About 7,300 (2%) of roughly 360,000 compounds were called active. This is one part of a sample in which actives are shown more often than they occur. Cut-off read from the data, not from the text of the source: active = inhibition above about 50%; inactive = the rest.

Test: blockers of TWEAK-induced Fn14 reporter activity – luciferase reporter cells, uHTS, primary screen (AID 1159606)
Settings: TWEAK-stimulated Fn14 reporter cells, luciferase luminescence, 8 h; at 10 µM; stronger effect = higher value
With `CCOC1CCCCC1NS(=O)(=O)c1ccc(Cl)cc1` (stereo not drawn) the inhibition was 23.1% (inactive).
With `O=C(CN1C(=O)CSC1=O)N1CCCC(Nc2ccc(F)cc2)C1` (stereo not drawn) the inhibition was 89.2% (active).
In the case of `CCOC(=O)[C@H]1[C@H]2COc3ccc(C)cc3[C@@H]2N2C(=O)CN(Cc3ccc(F)cc3)C(=O)[C@@]12C`, the inhibition is reported as -5.2% (inactive).
In the case of `COc1ccc(C2OC(CCc3ccccc3)Cc3[nH]c(=S)[nH]c(=O)c32)cc1` (stereo not drawn), the inhibition is reported as -31.7% (inactive).
In the case of `COc1cc(NC(=O)COc2ccccc2Cl)ccc1NC(=O)C(C)C`, the inhibition is reported as -5.09% (inactive).
In the case of `C(=C\c1ccccc1)/CSc1nnc(-c2cccnc2)n1Cc1ccco1`, the inhibition is reported as -6.4% (inactive).
With `COc1ccc(COC[C@H](CC(C)C)N2CCN(C(=O)c3cccc(C(F)(F)F)c3)CCC2=O)cc1` the inhibition was 0.93% (inactive).
In the case of `CC(=O)N1CCSc2ccc(S(=O)(=O)N3CCC(C)CC3)cc21`, the inhibition is reported as 10.4% (inactive).
In the case of `Cn1ncc([N+](=O)[O-])c1C(=O)Nc1cc(Cl)ccc1Cl`, the inhibition is reported as -23.8% (inactive).
With `CN(Cc1ccccc1)C(=O)[C@@H]1CCCN1C(=O)[C@@H]1CCCN1C(=O)c1c(F)cccc1F` the inhibition was 12.3% (inactive).
In the case of `O=C1NNC(c2ccccc2)=N/C1=C\c1ccc(Cl)cc1`, the inhibition is reported as 16.8% (inactive).
For `CCOc1ccc(S(=O)(=O)N2CCN=C2Cc2ccccc2)cc1C`, the inhibition was -1.14% (inactive).
In the case of `Cc1ccc(N(Cc2cc(=O)[nH]c3ccccc23)C(=O)CCl)cc1`, the inhibition is reported as 52.1% (active).
With `COCc1nnc(NC(=O)c2ccc3c(c2)OCO3)s1` the inhibition was 14.7% (inactive).
For `COc1cc(NC(=O)c2ccccc2NS(=O)(=O)c2ccc(Cl)s2)cc(OC)c1`, the inhibition was 72.6% (active).
With `CCN(CC(=O)Nc1ccccc1C(F)(F)F)C(=O)C1CCN(C(=O)Nc2ccccc2)CC1` the inhibition was 4.09% (inactive).
For `Cc1nc(N2CCOCC2)c2c(C)c(C(=O)Nc3ccc(C(F)(F)F)cc3)sc2n1`, the inhibition was -3.25% (inactive).
With `CCC1(CC)NC(=O)N(CC(=O)OCC(=O)c2cc(C)c(C)cc2C)C1=O` the inhibition was -7.64% (inactive).
For `COc1ccc(CNc2c(CO)cnc3c2cnn3C)cc1`, the inhibition was -5.49% (inactive).
In the case of `O=C(/C=C/c1ccc(Cl)c([N+](=O)[O-])c1)c1ccc(O)cc1`, the inhibition is reported as 84.1% (active).
In the case of `CN1CCC(N(C)S(=O)(=O)c2ccc(NC(=O)c3cccc(C#N)c3)cc2)CC1`, the inhibition is reported as 5.91% (inactive).
With `CCCn1c(N)c(N(CCOC)C(=O)C2CCCC2)c(=O)[nH]c1=O` the inhibition was -6.44% (inactive).
With `Cc1ccc(NC(=O)CSc2nn3c(=O)c(C)nnc3s2)cc1Cl` the inhibition was 8.21% (inactive).
In the case of `Cc1cccc(NC(=O)Cn2cc(C(=O)c3ccco3)c3ccccc32)c1`, the inhibition is reported as -6.45% (inactive).
For `Cc1cccc2sc(N(CCCN(C)C)C(=O)CCS(=O)(=O)c3ccccc3)nc12`, the inhibition was 61.9% (active).
In the case of `Cn1c2c(c(=O)n(C)c1=O)C(c1cccc([N+](=O)[O-])c1)Nc1ccccc1O2` (stereo not drawn), the inhibition is reported as -3.73% (inactive).
With `CC1(C(=O)NS(=O)(=O)c2cccs2)CCN1C(=O)Cc1ccc(-c2ccccc2)cc1` (stereo not drawn) the inhibition was 6.14% (inactive).
With `Cc1ccc(C(=O)O/N=C(\N)c2ccccn2)cc1Cl` the inhibition was 92.3% (active).
For `COc1cc(C#Cc2ccc3cc(CCCO)oc(=O)c3c2)cc(OC)c1`, the inhibition was 18.9% (inactive).
In the case of `N#Cc1ccc(-c2ccc3nccn3c2)cc1`, the inhibition is reported as -15.9% (inactive).
With `COc1cc2c(cc1OC)/C(=C/C(=O)c1ccc(NC(C)=O)cc1)NCC2` the inhibition was -11.2% (inactive).
For `CC(C)C[C@H](CO)Nc1nc(N(C)c2cccc(Cl)c2)c2ncn(C(C)C)c2n1`, the inhibition was -0.23% (inactive).
In the case of `Cc1noc(C)c1COC(=O)Cn1c(C)nc2ccccc21`, the inhibition is reported as -13% (inactive).
In the case of `CN(C)c1cccc(NC(=O)c2ccc(-c3ccc(F)c(F)c3)c3ccoc23)c1`, the inhibition is reported as -36.6% (inactive).
For `Cc1cc(=O)c2ccc(NC(=O)c3ccccc3)cc2[nH]1`, the inhibition was -10.3% (inactive).
With `O=C(COC(=O)c1cc(=O)[nH]c2ccccc12)NCc1cccc(Cl)c1` the inhibition was -18.6% (inactive).
With `CC(=O)Nc1cc(-c2ccccc2N(C)C)cn2c(-c3ccc(F)c(Cl)c3)cnc12` the inhibition was -9.86% (inactive).
In the case of `C=CCC[C@H](CCCCC)OC(=O)/C=C/[C@H](O)[C@@H](O)C[C@@H](O)CC=C`, the inhibition is reported as 2.69% (inactive).
In the case of `CCN1CCC2(CC1)N=C(c1ccc(F)cc1)C(=S)N2C(=O)c1ccc(C)cc1`, the inhibition is reported as 42.7% (inactive).
With `Cc1cc(C(=O)COC(=O)CNC(=O)c2ccc(F)cc2)c(C)n1Cc1ccco1` the inhibition was 71.8% (active).
For `Clc1ccc(COn2c(-c3ccc(Cl)cc3Cl)nc3ncccc32)cc1`, the inhibition was 11.7% (inactive).
With `C[C@H](NC(=O)[C@@H]1CCCN1C(=O)[C@@H]1CCCN1C(=O)c1ccccc1)c1ccccc1` the inhibition was -2.63% (inactive).
For `O=C(NCc1ccc(F)cc1)C1CCN(C(=O)Nc2ccc(F)cc2)CC1`, the inhibition was 31.5% (inactive).
In the case of `CCN1CCN(C(=O)CCN2C(=O)c3ccccc3C2=O)CC1`, the inhibition is reported as -7.32% (inactive).
In the case of `Cc1ccc(S(=O)(=O)N2CCC(=O)N([C@H](COCc3ccccc3)Cc3ccccc3)CC2)cc1`, the inhibition is reported as 1.7% (inactive).
In the case of `COc1ccc([C@H]2[C@H](C(C)=O)N3N=Cc4ccccc4C3C23C(=O)OC(C)(C)OC3=O)cc1` (stereo partly drawn), the inhibition is reported as 10.5% (inactive).
In the case of `CC(=O)c1cccc(-c2cnc3c(NC=O)cc(-c4ccccc4Oc4ccccc4)cn23)c1`, the inhibition is reported as 55.7% (active).
With `Cc1cc2nc(-c3ccc(NC(=O)c4cccnc4)cc3)oc2cc1C` the inhibition was 52.2% (active).
For `Brc1ccc2nc(-c3ccccc3)c(Cc3ccccc3)n2c1`, the inhibition was -30.1% (inactive).
With `CSc1ncnc2c1ncn2CC(=O)C1CCC2C3CCC4=CC(=O)CCC4(C)C3CCC12C` (stereo not drawn) the inhibition was 105% (active).
In the case of `O=[N+]([O-])c1ccc2oc(-c3cccc(O)c3)nc2c1`, the inhibition is reported as 5.84% (inactive).
For `COc1cccc(/C=C/C(=O)OCC(=O)N2CCCc3ccccc32)c1`, the inhibition was -1.49% (inactive).
With `CC(C)Nc1ccc(-n2nc3ccccc3[n+]2[O-])cc1` the inhibition was 62.4% (active).
With `CC(=O)N1C(C)c2ccccc2C(C)(C)CC12CCCCC2` (stereo not drawn) the inhibition was -11.4% (inactive).
With `COc1cc(C(=O)N2CCN(C)CC2)cc(OC)c1OC` the inhibition was 6.59% (inactive).
For `O=C(CCCN1C(=O)C(c2ccccc2)Oc2cccnc21)Nc1ccccc1Br` (stereo not drawn), the inhibition was -8.78% (inactive).
In the case of `CC(=O)C1=C(C)NC(C)=C(C(C)=O)C1c1cn(-c2ccccc2)nc1-c1cccs1`, the inhibition is reported as -6.98% (inactive).
For `Cc1ccc(CCN2CC(C(=O)O)CC2=O)cc1` (stereo not drawn), the inhibition was -5.87% (inactive).
